Compound activity from PubChem.
hNpr1 antagonist = human Npr1 receptor antagonism; P16066; HEK293 hNpr1 GloSensor cGMP, ANP-stimulated luminescence; Potency, µM (series often up to 46.3 µM), hits mostly inhibitors; 76,000 compounds, 1.6% hits; AID 1347048; calls by dose curve; note: nearly all actives have a fitted effect of over 60% in size
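Compound pre-incubated 30 min at room temperature on GloSensor-loaded HEK293 cells stably carrying hNpr1 and the pGS-40F cGMP biosensor. Stimulation uses hNppA at 0.1 nM final; luminescence is taken at baseline and 20 min post-agonist.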
HEK293 tox = HEK 293 cell cytotoxicity. AID 1345083. HEK 293 viability, ATP luminescence (CellTiter-Glo), 48-72 h. 94,000 compounds, 6.6% hits. Potency, µM (titrated, usually from 115 µM), actives largely listed as inhibitors; note: nearly all actives have a fitted effect of over 60% in size
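ATP-coupled CellTiter-Glo luminescence served as viability read-out, recorded 10 min after reagent addition at room temperature. HEK 293 cells, 250 cells/well, had been incubated with pintool-transferred compound for 48 or 72 hr at 37 degree Celsius.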
3T3 cytotox = cytotoxic compounds in NIH 3T3 cells. Potency, µM (top dose mostly 96.7 µM), usual class: inhibitors. NIH 3T3 viability, CellTiter-Glo ATP luminescence, 48-72 h. AID 1345082. 94,000 compounds, 4.3% hits; note: nearly all actives have a fitted effect of over 55% in size
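Luminescent ATP readout (CellTiter-Glo, 10 min RT) after 48 or 72 hr compound exposure of NIH 3T3 cells seeded at 400 cells/well in 1536-well format; quantitative HTS.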
Luciferase inh = inhibitors of firefly (Photinus pyralis) luciferase. purified P. pyralis luciferase, luminescence, biochemical. 76,000 compounds, 2.5% hits. Potency, µM (highest dose often 115 µM), usual class: inhibitors; note: nearly all actives have a fitted effect of over 65% in size
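Cell-free enzyme assay, 10nM P. pyralis luciferase, luciferin and ATP each at 10uM. Inhibition profiled over a 6-point titration, read as luminescence.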
GPT2 inh = inhibitors of human GPT2 alanine aminotransferase | Q8TD30 | Recombinant GPT2, coupled pyruvate oxidase/HRP Amplex Red fluorescence | Potency, µM (series often up to 57.7 µM), usual class: inhibitors | 100,000 compounds, 0.25% hits; note: nearly all actives have a fitted effect of over 60% in size
Target sequence (Q8TD30 whole entry, looked up): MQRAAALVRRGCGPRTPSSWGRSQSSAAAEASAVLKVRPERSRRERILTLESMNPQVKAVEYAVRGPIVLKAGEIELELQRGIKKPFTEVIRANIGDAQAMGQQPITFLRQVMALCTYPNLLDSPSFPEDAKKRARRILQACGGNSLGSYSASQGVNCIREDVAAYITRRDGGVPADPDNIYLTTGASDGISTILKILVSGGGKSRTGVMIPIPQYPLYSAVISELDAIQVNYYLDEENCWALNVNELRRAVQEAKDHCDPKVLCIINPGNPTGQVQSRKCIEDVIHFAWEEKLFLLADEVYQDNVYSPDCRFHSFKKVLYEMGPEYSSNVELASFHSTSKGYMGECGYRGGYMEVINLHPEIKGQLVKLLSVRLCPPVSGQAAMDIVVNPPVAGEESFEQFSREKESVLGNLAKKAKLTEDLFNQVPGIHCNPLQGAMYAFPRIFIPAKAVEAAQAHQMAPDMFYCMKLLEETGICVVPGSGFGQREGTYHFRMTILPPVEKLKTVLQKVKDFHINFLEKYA
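Fluorescence read-out: pyruvate from GPT2 turnover coupled to pyruvate oxidase, HRP and Amplex Red (0.2mM ThPP, 0.2U/mL PO and HRP, 50uM Amplex final). Substrates 250uM a-KG, 2mM L-alanine; enzyme 10ng/uL; 30 min RT.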
Of the large screens only hits and unclear results are named; the others gave an inactive call. Rows were chosen to be rich in hits. Some 10% of all compounds tested hit in one or more screens of this group. Unless noted, calls come from the whole dose curve; as a rule, active = well fitted curve in the direction sought with a large enough effect; inconclusive = small, poorly fitted or top-dose-only effect, or another doubt; inactive = no such curve, though single readings can be large; an effect the other way counts as inactive or inconclusive.

COc1ccnc(N2CC[C@H](c3nnc(-c4ccc(C)cc4)o3)C2)n1	HEK293 tox 100µM, 3T3 cytotox inconclusive, Luciferase inh inconclusive
CN(Cc1ccc(F)cc1)C1CCCc2ccccc21 (centres undefined)	none
C[C@H]1[C@@H]2[C@H]3OC(=O)[C@@H](C)[C@@H]3CC[C@@]2(C)CC[C@@H]1NC(=O)C1CCCCC1	HEK293 tox 100µM, 3T3 cytotox inconclusive
O=C(c1ccc(F)cc1)N1CCC(Cc2nc(-c3cnccn3)no2)CC1	HEK293 tox inconclusive, 3T3 cytotox inconclusive
O=C1CC(c2ccccc2)N(Cc2ccc(F)c(F)c2)CCCCCN1 (centres undefined)	HEK293 tox inconclusive, 3T3 cytotox 39.8µM
Cc1nn2c(c1-c1ccccc1N1CCCC1)N(C(=O)c1cc3ccccc3n1C)CCC2	HEK293 tox 50µM, 3T3 cytotox 35µM
CN1CCN(Cc2cnn(-c3cccc(Cl)c3)c2)CC1CCO (centres undefined)	3T3 cytotox inconclusive
COCC(=O)N1CCC2(CC1)OC(=O)N(CCOc1ccccc1)C2(C)c1cccnc1 (centres undefined)	3T3 cytotox 50.1µM
COc1cc(OC)cc(C(=O)N2CCN(c3cc(-c4ccc(Cl)cc4)[nH]n3)CC2)c1	hNpr1 antagonist inconclusive, HEK293 tox inconclusive, 3T3 cytotox 35.5µM
Cc1ccc2c(n1)N(C)[C@H](CO)CCN(Cc1ccc(Cl)cc1)C2	HEK293 tox 71µM, 3T3 cytotox inconclusive, GPT2 inh inconclusive
Cc1cccc(C2c3cc(OCc4nc(C(=O)NC(C)C)co4)ccc3CCN2C(=O)C2CC2)c1 (centres undefined)	HEK293 tox 18µM, 3T3 cytotox 14µM
COC(=O)NC1CCN(Cc2ccc(-c3ccsc3)cc2)C1 (centres undefined)	HEK293 tox 100µM, 3T3 cytotox inconclusive (no result: hNpr1 antagonist, Luciferase inh)
COc1ccc(CN2CC(COc3ccccc3)Oc3ncccc3[S+]2(=O)[O-])cc1 (centres undefined)	HEK293 tox 22.4µM, 3T3 cytotox inconclusive (no result: hNpr1 antagonist, Luciferase inh)
CN(CC#N)C(=O)c1cc(-c2ccccc2C(F)(F)F)nc2c1cnn2C	none (no result: hNpr1 antagonist, Luciferase inh, GPT2 inh)
CC1=C[C@@H](CNCCN(C)C)[C@H](C(C)C)C[C@H]1Cc1nnc(C)o1	none
COc1ccc(Nc2ccnc(N3CCN(C(=O)c4ccc(OC)cc4)CC3)n2)cc1	HEK293 tox 25.1µM, 3T3 cytotox 25.1µM (no result: hNpr1 antagonist, Luciferase inh)
Cn1c(C(=O)NCCc2cnc[nH]2)nc2nc(-c3ccccc3)c(Cl)cc21	HEK293 tox inconclusive, 3T3 cytotox 28µM, Luciferase inh inconclusive
CC(=O)N1CCC(N2CC[C@@H](CO)N(C)c3ncccc3C2)CC1	HEK293 tox inconclusive, 3T3 cytotox 44.7µM
O=C(NC1CCCN(c2cc(-c3ccc(F)cc3)[nH]n2)C1)c1ccccc1 (centres undefined)	HEK293 tox inconclusive, 3T3 cytotox inconclusive, Luciferase inh inconclusive
COc1ncccc1-c1cnc2n[nH]c(-c3ccc4c(c3)OCO4)c2n1	HEK293 tox 45µM, 3T3 cytotox 45µM
CC(C)CNc1ccc2c(n1)C(C)(C(=O)NC1CCC(O)CC1)CN(Cc1ccccc1)C2 (centres undefined)	HEK293 tox inconclusive, 3T3 cytotox 45µM
CC1=C[C@@H](CNC(C)C)[C@H](C(C)C)C[C@H]1Cc1nnc(-c2ccc([N+](=O)[O-])cc2)o1	HEK293 tox 79.4µM, 3T3 cytotox 89.1µM
COC(=O)[C@@H]1Cc2c([nH]c3ccccc23)[C@H]2C[C@@H](NCCCn3ccnc3)C[C@@H](c3ccccc3)N21	HEK293 tox inconclusive, 3T3 cytotox 20µM
COc1ccc2[nH]c(C(=O)N3CCC4(CC3)CC(O)CCO4)cc2c1 (centres undefined)	none
COc1ccc(CN2CCCC3(C2)C(=NC2CCCC2)NC(=O)N3c2cccc(OC)c2)cc1 (centres undefined)	HEK293 tox inconclusive, 3T3 cytotox inconclusive (no result: hNpr1 antagonist, Luciferase inh)
O=C(Cc1ccc(F)cc1)N1CCC2(CC1)Cc1ccccc1NC2=O	hNpr1 antagonist inconclusive
O=C(c1ccccc1Cl)N1CCc2nc(-c3ccc(Cl)cc3)nc(-c3ccccc3)c2C1	HEK293 tox 25µM, 3T3 cytotox inconclusive, Luciferase inh inconclusive
COc1cccc(-c2cccc(C(=O)N3CCCC3C(=O)NCc3cccs3)c2)c1 (centres undefined)	HEK293 tox inconclusive (no result: hNpr1 antagonist, Luciferase inh)
COc1ccc(-n2nc3n(c2=O)CCN(C(=O)c2ccccc2)C3)cc1	none (no result: hNpr1 antagonist, Luciferase inh)
Cc1oc2c(c1C(=O)NCc1ccc3c(c1)OCO3)CN(Cc1ccc(F)cc1)CC2	hNpr1 antagonist inconclusive, HEK293 tox inconclusive, 3T3 cytotox inconclusive
O=C(c1cccnc1)N1CCC2(CC1)NCCc1c2[nH]c2ccccc12	none
O=C(c1ccc2c(c1)OCO2)N1CCC(n2cc(-c3nc(-c4ccccc4)no3)nn2)CC1	hNpr1 antagonist inconclusive, HEK293 tox inconclusive, 3T3 cytotox inconclusive, Luciferase inh inconclusive
CN(C)C[C@@H]1CN(C2CCOCC2)C[C@H]1NC(=O)c1cc2ccccc2[nH]1	HEK293 tox 31.6µM, 3T3 cytotox inconclusive
CC(C)CNC(=O)c1ccc2oc(-c3ccnc(Cl)c3)nc2c1	HEK293 tox 89µM, 3T3 cytotox inconclusive (no result: hNpr1 antagonist, Luciferase inh)
O=C(NCc1ccccc1)C1CCCN(c2ccnc3ccnn23)C1 (centres undefined)	HEK293 tox 100µM, 3T3 cytotox inconclusive (no result: hNpr1 antagonist, Luciferase inh)
CC(=O)NC1CCCc2c1[nH]c1ccc(F)cc21 (centres undefined)	HEK293 tox inconclusive
Oc1ccccc1CN1C[C@H](O)C[C@H]1c1nc(-c2ccc3c(c2)OCO3)no1	Luciferase inh inconclusive
Cn1ncc2c(C(=O)N3CCN(Cc4ccccc4)CC3)cc(-c3ccccc3F)nc21	HEK293 tox 39.8µM, 3T3 cytotox inconclusive (no result: hNpr1 antagonist, Luciferase inh, GPT2 inh)
Cn1ncc2c(C(=O)NCc3ccc(Cl)cc3)cc(-c3ccccc3C(F)(F)F)nc21	HEK293 tox 31.6µM, 3T3 cytotox inconclusive (no result: hNpr1 antagonist, Luciferase inh, GPT2 inh)
CC(C)CCN1CCC(N2CCN(C(=O)c3ccc(F)cc3)CC2)C1=O (centres undefined)	none
COc1ccc(C(=O)N2CCC3(CC2)NCCc2c3[nH]c3ccccc23)cc1F	HEK293 tox 13µM, 3T3 cytotox inconclusive
Cn1ccc2cc(-c3ccc4c(n3)c(=O)ncn4CC3CC3)ccc21	3T3 cytotox inconclusive, Luciferase inh 45µM
